Data: PubChem BioAssay (NCATS)
Results filed as inconclusive are left out. Activity calls are given as the source filed them. Calls come from the whole dose curve; as a rule, active = well fitted curve in the direction sought with a large enough effect; inconclusive = small, poorly fitted or top-dose-only effect, or another doubt; inactive = no such curve, though single readings can be large; an effect the other way counts as inactive or inconclusive.

system: Nanoluciferase (engineered Oplophorus gracilirostris luciferase); assay: Primary Nanoluciferase (NLuc) qHTS assay for identification of artifact compounds. (AID 1845222); conditions: NLuc-conditioned medium, Nano-Glo luminescence, 5 min; series mostly up to 54.1 µM; activity, negative = inhibition: at the top concentration;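 note: NLuc secreted into diluted conditioned medium of S16 cells; 0% = DMSO and -100% = no enzyme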
Outline: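 Using secreted nanoluciferase in S16 culture medium (0.22 um filtered, 1:55 dilution), compounds were preincubated 15 min at RT. Signal was generated with Nano-Glo reagent (1:100) over 5 min.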

**Q.** Which “activity, negative = inhibition” value does the source give for CC1=C2C(=O)C=C(CO)C2[C@H]2OC(=O)[C@H](C)[C@@H]2[C@@H](OC(=O)Cc2ccc(O)cc2)C1 (stereo partly drawn) here?
**A.** 0.341% [at 25.7 µM] (inactive)

**Q.** For COc1c(O[C@@H]2O[C@H](CO)[C@@H](O)[C@H](O)[C@H]2O)c(CCC(=O)O)cc2ccoc12, which “activity, negative = inhibition” value is on record?
**A.** 1.43% (inactive)

**Q.** With CC1CC(=O)C2C(O)(C1)CC(O)C13OC1c1c(O)cccc1C(=O)C23O (stereo not drawn) as the compound, how does the “activity, negative = inhibition” value read?
**A.** -3.03% (inactive)

**Q.** With CSCC1OC(n2cnc3c(N)ncnc32)C(O)C1O (stereo not drawn) as the compound, how does the “activity, negative = inhibition” value read?
**A.** 4.89% (inactive)

**Q.** With C=CC1(C)CC=C2C(CCC3C(C)(C(=O)O)CCCC23C)C1 (stereo not drawn) as the compound, how does the “activity, negative = inhibition” value read?
**A.** 3.47% (inactive)

**Q.** For Oc1ccc(CC2NCCc3cc(O)c(O)cc32)cc1 (stereo not drawn), which “activity, negative = inhibition” value is on record?
**A.** -2.36% (inactive)

**Q.** With C=C(CCO[C@@H]1O[C@H](CO)[C@@H](O)[C@H](O)[C@H]1O)C(=O)O as the compound, how does the “activity, negative = inhibition” value read?
**A.** 0% (inactive)

**Q.** With C/C=C1\[C@H](O[C@@H]2O[C@H](CO)[C@@H](O)[C@H](O)[C@H]2O)OC=C(C(=O)O)[C@H]1CC(=O)OCCc1ccc(O)cc1 as the compound, how does the “activity, negative = inhibition” value read?
**A.** 4.08% [at 25.7 µM] (inactive)

**Q.** With CCCCC(=O)N1c2ccccc2NC2=C(C(=O)CCC2)C1c1ccccc1Cl (stereo not drawn) as the compound, how does the “activity, negative = inhibition” value read?
**A.** -19.9% (inactive)

system: not listed separately; assay: Primary redox qHTS assay for identification of artifact compounds. (AID 1845223); conditions: Amplex Red/HRP redox cycling with DTT, fluorescence; series mostly up to 53.8 µM; redox activity (% of DA3003): at the top concentration;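 note: 0% = DMSO and 100% = reference compound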
Outline: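 Amplex Red (25 uM) and HRP (250 mU/mL) in HBSS, with compounds for 15 min, then 250 uM DTT for 30 min, room temperature, dark. Fluorescence 525/598 nm read; normalized to DMSO and 10 uM DA3003; Hill fit.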

**Q.** For COc1ccc(CCC(=O)O)c(O[C@@H]2O[C@H](CO)[C@@H](O)[C@H](O)[C@H]2O)c1, which “redox activity (% of DA3003)” value is on record?
**A.** -13.6% (inactive)

**Q.** With Oc1ccc2c(-c3c(-c4ccccn4)nn4c3CCC4)ccnc2c1 as the compound, how does the “redox activity (% of DA3003)” value read?
**A.** -4.23% (inactive)

**Q.** With COc1cc(CO)cc(OC)c1O[C@@H]1O[C@H](CO)[C@@H](O)[C@H](O)[C@H]1O as the compound, how does the “redox activity (% of DA3003)” value read?
**A.** -10.3% (inactive)

**Q.** For C[C@]1(OC(=O)/C=C/c2ccc(O)cc2)C[C@@H](O)[C@]2(O)C=CO[C@@H](O[C@@H]3O[C@H](CO)[C@@H](O)[C@H](O)[C@H]3O)C12 (stereo partly drawn), which “redox activity (% of DA3003)” value is on record?
**A.** 5.37% [at 25.6 µM] (inactive)

**Q.** With FC(F)(F)c1nnc2c(Sc3ccccc3)nc3ccc(Cl)cc3n12 as the compound, how does the “redox activity (% of DA3003)” value read?
**A.** -0.456% (inactive)

**Q.** With C/C(=C\CCC(C)(C)O)CCO[C@@H]1O[C@H](CO[C@@H]2O[C@@H](C)[C@H](O)[C@@H](O)[C@H]2O)[C@@H](O)[C@H](O)[C@H]1O as the compound, how does the “redox activity (% of DA3003)” value read?
**A.** -0.323% [at 25.6 µM] (inactive)

**Q.** For C=C(C(=O)O)[C@@H]1CC[C@@]2(C)CC[C@@H](O)C(=C)C2C1 (stereo partly drawn), which “redox activity (% of DA3003)” value is on record?
**A.** 0.878% (inactive)

**Q.** For O=C(CC1CC(c2ccc(F)cc2F)=NO1)N1CCOCC1 (stereo not drawn), which “redox activity (% of DA3003)” value is on record?
**A.** -1.18% (inactive)

**Q.** Which “redox activity (% of DA3003)” value does the source give for CC12CC(O)C(O)C=C1c1cc(O)cc(O)c1C(=O)O2 (stereo not drawn) here?
**A.** -1.88% (inactive)

**Q.** With CC(O)C1NC(=O)C2CCCN2C1=O (stereo not drawn) as the compound, how does the “redox activity (% of DA3003)” value read?
**A.** -13.6% [at 85.7 µM] (inactive)

**Q.** With C=CC1(C)C=C2CC[C@H]3[C@@](C)(C(=O)O)CCC[C@]3(C)C2CC1 (stereo partly drawn) as the compound, how does the “redox activity (% of DA3003)” value read?
**A.** 8.23% (inactive)

**Q.** Which “redox activity (% of DA3003)” value does the source give for C[C@H]1[C@H](C)C[C@@H](C(=O)O)C2CC[C@]3(C)C(=CC[C@@H]4[C@@]5(C)CC[C@H](O)C(C)(C)[C@@H]5CC[C@]43C)[C@@H]21 (stereo partly drawn) here?
**A.** -0.177% (inactive)

**Q.** With C/C=C/C=C/C=C/C(=O)OC1C=C2C(O)OC(=O)[C@]2(O)[C@@]2(C)CCCC(C)(C)[C@H]12 (stereo partly drawn) as the compound, how does the “redox activity (% of DA3003)” value read?
**A.** 8.93% [at 25.6 µM] (inactive)

**Q.** With COc1cc(/C=C/C(=O)O[C@@H]2C[C@@](O)(C(=O)O)C[C@@H](O)[C@@H]2O)ccc1O as the compound, how does the “redox activity (% of DA3003)” value read?
**A.** -4.02% (inactive)

**Q.** Which “redox activity (% of DA3003)” value does the source give for COc1ccnc2[nH]cc(C(=O)C(=O)N3CCN(C(=O)c4ccccc4)CC3C)c12 (stereo not drawn) here?
**A.** 3.82% (inactive)

**Q.** Which “redox activity (% of DA3003)” value does the source give for COc1ccc2c(c1)N1C(=O)C[C@@]34C=CC[N@+]5([O-])CC[C@H]2[C@H](CC3)[C@@]145 here?
**A.** 0.859% (inactive)

**Q.** For CC1(C)CC2C(O)C3=C(CC(C)(O)C2C1)C(=O)OC3 (stereo not drawn), which “redox activity (% of DA3003)” value is on record?
**A.** -12.9% (inactive)

**Q.** With Nc1nc(COC(=O)c2ccc([N+](=O)[O-])cc2)nc(Nc2ccccc2)n1 as the compound, how does the “redox activity (% of DA3003)” value read?
**A.** -0.602% (inactive)

**Q.** With C[C@@H]1O[C@@H](O[C@@H]2[C@@H](O)[C@H](O[C@@H]3[C@@H](O)[C@@H](O)[C@H](O[C@H]4[C@H](OC(=O)[C@]56CCC(C)(C)C[C@H]5C5=CCC7[C@@]8(C)C[C@H](O)[C@H](O[C@@H]9O[C@H](C(=O)O)[C@@H](O)[C@H](O)[C@H]9O)[C@@](C)(CO)C8[C@H](O)C[C@@]7(C)[C@]5(C)C[C@H]6O)O[C@@H](CO)[C@@H]4O)O[C@H]3C)OC[C@H]2O)[C@H](O)[C@H](O)[C@H]1O (stereo partly drawn) as the compound, how does the redox activity (% of DA3003) read?
**A.** 16.5% [at 11.5 µM] (inactive)

**Q.** With C[C@H]1[C@@H](O)[C@H](O)C2[C@]3(C)C([C@@H](O)[C@H]4OC(=O)[C@@H]1[C@@]24C)[C@](C)(O)C=C[C@H]3O[C@@H]1O[C@H](CO)[C@@H](O)[C@H](O)[C@H]1O (stereo partly drawn) as the compound, how does the “redox activity (% of DA3003)” value read?
**A.** -10.1% [at 25.6 µM] (inactive)

**Q.** For CC1(C)C2CCC1(C)C(OC(=O)C(O)(CC(=O)O)CC(=O)O)C2 (stereo not drawn), which “redox activity (% of DA3003)” value is on record?
**A.** 20% (inactive)

**Q.** For C=C(C(=O)O)[C@@H]1CC[C@H](C)[C@@H]2CC(=O)C(C)=C2C1, which “redox activity (% of DA3003)” value is on record?
**A.** -7.14% (inactive)

**Q.** Which “redox activity (% of DA3003)” value does the source give for CC/C=C\[C@H](O)[C@H](O)C1=C(C)C(=O)[C@]2(O1)C(=O)N[C@@](O)(C(=O)c1ccccc1)[C@@H]2O here?
**A.** 1.96% [at 25.6 µM] (inactive)

**Q.** For CC1(C)O[C@H]2CC(=O)OC[C@@]23C1=C(O)C(=O)[C@]1(C)C3CC[C@@]2(C)[C@H](c3ccoc3)OC(=O)[C@H]3O[C@]321 (stereo partly drawn), which “redox activity (% of DA3003)” value is on record?
**A.** 6.76% [at 25.6 µM] (inactive)
